Source: PubChem (National Center for Advancing Translational Sciences (NCATS))
LDHA inh – qHTS assay for inhibitors of human lactate dehydrogenase; purified LDHA, NADH/diaphorase-resazurin fluorescence; stronger effect = lower value; activity change, % (values are at about 110 or 230 µM); 480,000 compounds, 0.15% hits; AID 1347041, 2019; in the data active means activity change below about -30%; inconclusive means mostly about -25% to -30%
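LDH5 2 nM; NADH 0.06 mM, pyruvate 0.2 mM; 200 mM Tris pH 7.4, EDTA, Tween-20; 5 min RT. Detection: diaphorase 0.133 mg/mL + resazurin 37 µM, fluorescence ex540/em590 at 0 and 20 min; normalized to enzyme-free and DMSO wells.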
S2 tox – Viability Counterscreen for Primary qHTS for Inhibitors of ATXN expression | 400,000 compounds, 0.49% hits | S2 cells (HEK-293 line with an ATXN2-luciferase reporter) viability, CellTiter-Fluor protease fluorescence, 24 h | Potency, µM (series often up to 56.7 µM), hits mostly cytotoxic; further: nearly all actives have a fitted effect of over 40% in size
IDH1 R132H inh – qHTS for Inhibitors of mutant isocitrate dehydrogenase 1 (IDH1): qHTS; Isocitrate dehydrogenase [NADP] cytoplasmic (Homo sapiens), O75874; IDH1-R132H enzyme, NADPH consumption, diaphorase/resazurin fluorescence; Potency, µM (titrated, usually from 76.6 µM), hits mostly inhibitors; 390,000 compounds, 0.093% hits; AID 602179, 2012; further: nearly all actives have a fitted effect of over 65% in size
Target sequence (O75874 whole entry R132H, stated change not applied): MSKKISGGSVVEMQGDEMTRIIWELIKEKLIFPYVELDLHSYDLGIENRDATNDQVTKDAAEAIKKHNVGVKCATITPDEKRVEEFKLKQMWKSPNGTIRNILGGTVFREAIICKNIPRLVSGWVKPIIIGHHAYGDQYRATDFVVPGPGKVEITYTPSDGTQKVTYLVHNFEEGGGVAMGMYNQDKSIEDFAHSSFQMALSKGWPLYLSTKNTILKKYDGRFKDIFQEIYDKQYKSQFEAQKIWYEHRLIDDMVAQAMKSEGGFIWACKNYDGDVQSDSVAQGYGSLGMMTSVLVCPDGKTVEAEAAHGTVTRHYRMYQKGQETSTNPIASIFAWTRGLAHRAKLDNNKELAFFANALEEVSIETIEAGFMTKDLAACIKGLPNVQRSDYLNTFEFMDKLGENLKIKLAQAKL
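IDH1-R132H (0.5 ug/mL) preincubated 30 min with compound, then NADPH (0.016 mM) and alpha-KG (2 mM) added; 80 min at RT, pH 7.5. Remaining NADPH coupled via diaphorase/resazurin to fluorescence (540/590 nm); concentration-response curves normalized to no-enzyme control.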
HepG2 viability – qHTS for Inhibitors of TGF-b: Cytotox Counterscreen. HepG2 CAGA-GFP viability, ATP luminescence, 18 h. Potency, µM (top dose mostly 46.1 µM), hits mostly cytotoxic. 410,000 compounds, 0.76% hits
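HepG2 CAGA-GFP cells (1000/well, DMEM with 1% FBS) received compound, then TGF-beta at 500 pg/mL final, and were incubated 18 hours at 37 degrees C. Viability was read by CellTiter-Glo luminescence. Media-only wells were set as complete cell-killing and DMSO as no toxicity.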
ATXN2 expr inh – Primary qHTS for Inhibitors of ATXN expression; HEK-293 ATXN2-luciferase reporter, luminescence, 24 h; Potency, µM (titrated, usually from 57 µM), actives largely listed as inhibitors; 360,000 compounds, 0.72% hits; further: nearly all actives have a fitted effect of over 55% in size
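qHTS (up to 57 uM final) was run with 24 h compound exposure of reporter cells at 37 °C. Each well was multiplexed: SteadyGlo luminescence measured ATXN2-luciferase expression after a fluorogenic Gly-Phe-AFC viability readout (25 uM final).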
TGFb inhibitor – qHTS for Inhibitors of TGF-b; Potency, µM (series often up to 46.1 µM), hits mostly inhibitors; HepG2 CAGA-GFP TGF-b/SMAD3 reporter, GFP fluorescence, 18 h; TGF-beta stimulated, 500 pg/mL final; 410,000 compounds, 1.2% hits; further: nearly all actives have a fitted effect of over 65% in size
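HEPG2 CAGA-GFP reporter cells (1000/well, DMEM with 1% FBS) received compounds, then recombinant TGF-beta at 500 pg/mL final for 18 hours at 37 degrees C. Per-cell GFP summed per well was normalised to unstimulated and stimulated DMSO controls before curve fitting.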
Hits are given with their value. Sampled rows, rich in hits. Any-hit rate of the full collection: about 2.2%. Unless noted, the call rests on the fitted dose curve; in most records, active means well fitted curve in the direction sought with a large enough effect; inconclusive means small, poorly fitted or top-dose-only effect, or another doubt; inactive means no such curve, though single readings can be large; an effect the other way counts as inactive or inconclusive.

Results for Cc1ccc(NC(=O)c2nc(S(=O)(=O)Cc3ccccc3F)ncc2Cl)cc1 ?
LDHA inh: inactive; HepG2 viability: 10µM; TGFb inhibitor: inconclusive

How did C[C@H](NCc1ccc2c(c1)nc(NC(=O)c1ccc(-c3cn[nH]c3)s1)n2CCc1ccccc1)C(C)(C)C do in these assays?
ATXN2 expr inh: 1.9µM

What do the screens show for `CC(=O)OCCCNc1cc(Sc2nc3ccccc3s2)c2nonc2c1[N+](=O)[O-]`?
LDHA inh: inactive; IDH1 R132H inh: inactive; HepG2 viability: inactive; ATXN2 expr inh: 16µM; TGFb inhibitor: inconclusive

What do the screens show for `Cc1ccccc1NC(=O)c1nc(S(=O)(=O)Cc2ccccc2F)ncc1Cl`?
LDHA inh: inactive; HepG2 viability: 5.6µM; TGFb inhibitor: 4.5µM

How did COc1cc(/C=C/C(=O)C23CC4CC(CC(C4)C2)C3)cc(OC)c1OC do in these assays?
LDHA inh: inactive

How did N#Cc1ccccc1COC(=O)c1cc(S(=O)(=O)N2CCOCC2)ccc1F do in these assays?
LDHA inh: inactive; S2 tox: inconclusive; IDH1 R132H inh: inactive; HepG2 viability: inactive; TGFb inhibitor: inactive

How did CCc1ccc(CNC(=O)c2cc3c(C)nc4ccccc4c3o2)cc1 do in these assays?
LDHA inh: inactive; S2 tox: inconclusive; IDH1 R132H inh: inactive; HepG2 viability: inactive; ATXN2 expr inh: 20µM; TGFb inhibitor: inconclusive

What do the screens show for `CCCCCC(O)CCc1n[nH]c(=S)n1-c1ccccc1` (centres undefined)?
LDHA inh: inactive; S2 tox: inactive; IDH1 R132H inh: inactive; HepG2 viability: inactive; ATXN2 expr inh: inactive; TGFb inhibitor: inactive

How did CC(C)C1(C)NC(c2ccc3c(c2)OCO3)=CC(c2ccccc2O)N1 (centres undefined) do in these assays?
LDHA inh: inactive; HepG2 viability: inactive; TGFb inhibitor: inactive

What do the screens show for `CCN1CCc2c(sc(-n3cccc3)c2C(C)NC(=O)Nc2ccc(Br)cc2)C1` (centres undefined)?
LDHA inh: inactive; IDH1 R132H inh: inactive; HepG2 viability: 14µM; TGFb inhibitor: 10µM

What do the screens show for `Cc1cc(C)c(NC(=O)CN(c2ccccc2)S(=O)(=O)N(C)C)c(C)c1`?
LDHA inh: inactive; S2 tox: inactive; IDH1 R132H inh: inactive; HepG2 viability: inactive; ATXN2 expr inh: inactive; TGFb inhibitor: inactive

Results for CN(C)CCNC(=O)c1ccc(-n2c(-c3ccccc3)cc3c2CCCC3)cc1 ?
LDHA inh: inactive; IDH1 R132H inh: inactive; HepG2 viability: 17.8µM; TGFb inhibitor: inconclusive

How did O=C(C#Cc1ccccc1)c1ccco1 do in these assays?
LDHA inh: inactive; S2 tox: inconclusive; IDH1 R132H inh: inactive; HepG2 viability: 11µM; ATXN2 expr inh: inconclusive; TGFb inhibitor: 3.2µM

What do the screens show for `COc1ccc(C2CC(O)(c3ccccc3)Oc3cc(OC)c(OC)c(OC)c32)cc1` (centres undefined)?
LDHA inh: inactive; S2 tox: inconclusive; IDH1 R132H inh: inactive; HepG2 viability: inactive; ATXN2 expr inh: inactive; TGFb inhibitor: inconclusive

What do the screens show for `CCn1nc(CCC(=O)O)c2ccccc2c1=O`?
LDHA inh: inactive; S2 tox: inactive; IDH1 R132H inh: inactive; HepG2 viability: inactive; ATXN2 expr inh: inactive; TGFb inhibitor: inactive

How did C=CCC[C@@H](Cc1ccc(F)cc1)C(=O)OC[C@@H](NC(=O)[C@@H](CC=C)CC(=O)N[C@@H](CO)Cc1ccccc1)C(C)(C)C do in these assays?
LDHA inh: inactive; S2 tox: 22.4µM; IDH1 R132H inh: inactive; HepG2 viability: inactive; ATXN2 expr inh: inconclusive; TGFb inhibitor: inconclusive

How did O=C1C(Cl)=C(NCCN2CCCCC2)C(=O)c2ccccc21 do in these assays?
LDHA inh: inactive; S2 tox: 20µM; IDH1 R132H inh: inactive; HepG2 viability: inactive; ATXN2 expr inh: 14µM; TGFb inhibitor: 1.6µM

Results for CCC(C)[C@H](NC(=O)C1CCN(C(=O)[C@H](Cc2ccccc2)NC(=O)OC(C)(C)C)CC1)C(=O)O (some centres undefined) ?
LDHA inh: inactive; S2 tox: inactive; IDH1 R132H inh: inactive; HepG2 viability: inactive; TGFb inhibitor: inactive

What do the screens show for `CC[C@@]1(C(=O)OC)N[C@H](CN(C)C(=O)c2ccc(C(C)(C)C)cc2)[C@@H]2C(=O)N(Cc3ccccc3)C(=O)[C@@H]21`?
LDHA inh: inactive; S2 tox: inactive; IDH1 R132H inh: inactive; HepG2 viability: inactive; ATXN2 expr inh: inactive; TGFb inhibitor: inactive

What do the screens show for `CC1(C)Cc2c(sc(NC(=O)c3ccc(C(=O)c4ccccc4)cc3)c2C(N)=O)C(C)(C)N1`?
LDHA inh: inactive; S2 tox: inconclusive; IDH1 R132H inh: inactive; HepG2 viability: 18µM; ATXN2 expr inh: 25µM; TGFb inhibitor: inconclusive

How did O=C(Nc1nc(-c2ccccn2)cs1)c1cc(Cl)ccc1[N+](=O)[O-] do in these assays?
LDHA inh: inactive; S2 tox: inactive; IDH1 R132H inh: inactive; HepG2 viability: inactive; ATXN2 expr inh: 7.52µM; TGFb inhibitor: 11.2µM

What do the screens show for `COc1cc(C(=O)NC2CCN(C)CC2)ccc1Nc1ncc2c(n1)N(C1CCCCC1)CCC(=O)N2C`?
LDHA inh: inactive; S2 tox: inconclusive; IDH1 R132H inh: inactive; HepG2 viability: 13µM; ATXN2 expr inh: inactive; TGFb inhibitor: inconclusive

Results for CN1C(=O)/C(=C2\SC(=S)N(CCCCCC(=O)O)C2=O)c2ccccc21 ?
LDHA inh: inactive; S2 tox: inactive; IDH1 R132H inh: inactive; HepG2 viability: inactive; TGFb inhibitor: inactive

Results for CC(C)(C)c1ccc(OCCn2c(CCNC(=O)C3CCCCC3)nc3ccccc32)cc1 ?
LDHA inh: inactive; HepG2 viability: inactive; TGFb inhibitor: 20µM

How did NC(Cc1ccc(F)cc1)c1csc(Nc2cc(NCc3ccco3)ncn2)n1 (centres undefined) do in these assays?
LDHA inh: inactive; S2 tox: inconclusive; HepG2 viability: inactive; ATXN2 expr inh: 18µM; TGFb inhibitor: inconclusive

How did COc1cc(OC)cc(C(=O)NCc2ccc3c(c2)CCN3C(=O)c2ccccc2)c1 do in these assays?
LDHA inh: inactive; IDH1 R132H inh: inactive; HepG2 viability: inactive; TGFb inhibitor: 10µM

How did O=c1oc(=S)oc2c1[C@H](c1ccc(Cl)cc1)O[C@H](C1CCCC1)C2 do in these assays?
LDHA inh: inactive; S2 tox: inactive; ATXN2 expr inh: inactive
